# Screening results (PubChem BioAssay)
# Shown are actives, neighbours in structure and some others; about 5.7% of the full set was active somewhere.
# FAS-TE inh = inhibitors of human fatty acid synthase thioesterase domain. inhibition, % at 15 µM. recombinant FAS-TE, OMFH fluorogenic substrate, fluorescence endpoint. 360,000 compounds, 0.67% hits. AID 602261;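 active = compounds whose normalised, plate-corrected inhibition of enzyme fluorescence in the single-dose primary screen is 50% or more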;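 note: 0% = DMSO with enzyme and 100% = substrate without enzyme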
# MPTP inh = blocks calcium-induced mitochondrial swelling; inhibition, % at 10 µM; isolated mouse mitochondria, Ca2+ swelling absorbance, 30 min; 360,000 compounds, 1.4% hits;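 active = inhibition of 50% or more, scaled per plate between neutral and stimulator controls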;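 note: 0% = DMSO wells given calcium and 100% = 1 mM EGTA wells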
# GRIN3A LBD mod = modulators (binders) of human NR3A ligand-binding domain | NR3A LBD differential scanning fluorimetry, Tm shift; 0% = protein alone, 100% = glycine-bound protein | Tm shift relative to glycine control, % at 25 µM | 340,000 compounds, 2.5% hits | AID 1259313;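 active = melting temperature shift of at least 10% of the positive control shift, at one fixed dose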
# Myeloid diff MLP = compounds promoting myeloid differentiation; calls only at 10 µM; ER-HoxA9 myeloid progenitors, lysozyme-GFP differentiation, flow cytometry; 360,000 compounds, 1% hits;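 active = normalized GFP-positive differentiation at or above the plate's own cutoff, the solvent-only control mean plus 3 SD; inconclusive = no clear call, values can overlap the other calls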;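 note: cells exposed to compound for four days before flow analysis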
# rCAG binder = binds r(CAG) RNA repeats. 370,000 compounds, 1.3% hits. r(CAG) RNA repeat, TO-PRO-1 dye displacement fluorescence. inhibition, % at 3 µM;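 active = inhibition above the plate cutoff, the mean of all test compounds on that plate plus 3 SD, cut at about 35% in these data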;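 note: 0% = DMSO alone and 100% = 100 µM mitoxantrone as full dye displacement; higher means more dye released from RNA so lower well fluorescence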
# * = called active by the depositor; i = inactive; ? = inconclusive; . = no result shown; + = active, no number.
SMILES,FAS-TE inh,MPTP inh,GRIN3A LBD mod,Myeloid diff MLP,rCAG binder
COc1ccccc1-c1csc(NC(=O)c2ccc(N3C(=O)CCC3=O)cc2)n1,-2,-1,34*,i,6
COc1c(Cl)cccc1-c1cn2ccc(C)cc2n1,5,2,11*,i,-4
COc1ccc(-c2nc(CS(=O)CC(=O)NC3CCCC3)c(C)o2)cc1 (stereo not given),-6,-3,-1,i,-2
C=C(C)COc1ccc(-c2ncncc2Oc2ccc(OC)cc2)c(O)c1,-17,-2,21*,i,-1
COc1cccc(-c2cccc3c4c([nH]c23)[C@@H]2C[C@H]3[C@@H](C(=O)N2CC4)[C@H](C)ON3C)c1,.,.,.,.,3
CCN(CC)CCCOC(=O)c1ccc(OC)cc1O,-8,-1,-1,i,0
Cc1ccc(S(=O)(=O)Nc2ccc3nc(C)oc3c2)cc1,-2,6,11*,i,0
CCCCN1C(=O)C2Cc3c([nH]c4ccccc34)CN2C1=S (stereo not given),-27,8,3,+,-4
O=C(COc1ccccc1)Nc1ccc([N+](=O)[O-])cc1,-1,4,-2,i,3
CC1(C)CC(=O)N(CC(=O)N2CCN(c3cccc(Cl)c3Cl)CC2)c2ccccc2S1(=O)=O,.,.,.,.,5
Cc1cc(C)c(CSc2ncc(-c3ccc([N+](=O)[O-])cc3)[nH]2)c(C)c1,8,14,12*,i,14
Cc1cc(-c2cccc([N+](=O)[O-])c2)nc2ccc3ccccc3c12,17,3,27*,i,-1
O=C(Nc1ccc(OCc2ccccc2)cc1)c1cccs1,9,1,25*,i,1
COc1cc(NC(=S)Nc2ccccn2)cc(OC)c1,1,-1,0,i,0
CC1(C(=O)NS(=O)(=O)c2cccc(Cl)c2)CCN1C(=O)Cc1ccccc1 (stereo not given),-7,0,.,i,8
CN(C)S(=O)(=O)c1ccc(N=Cc2c(C(F)(F)F)[nH]n(C)c2=O)cc1,-9,2,-1,+,4
CCCCNC(=O)NS(=O)(=O)c1ccc(NC(=O)CSc2nnc(-c3ccc(Cl)cc3)n2N)cc1,.,.,.,.,16
CCc1nnc(NS(=O)(=O)c2ccc(NC(=O)/C=C/C(=O)O)cc2)s1,-10,-1,0,i,7
CC(=NNc1cc(C)c2cc(C)ccc2n1)c1ccccn1,.,.,.,.,1
CNc1ccc(/C=C(\C#N)c2ccccn2)cc1[N+](=O)[O-],-3,0,-4,i,-2
O=C(Nc1cccc(Cl)c1)NC1CC2CCC(C1)N2Cc1ccco1 (stereo not given),-2,-1,1,i,-3
O=C(COC(=O)[C@H](Cc1c[nH]c2ccccc12)NC(=O)c1ccc(Cl)cc1)Nc1ccc2c(c1)OCO2,26,7,20*,i,14
CC(C)=CCc1cc([C@@H]2COc3c(ccc4c3C=CC(C)(C)O4)C2)c(O)cc1O,43,35,27*,i,17
C[C@H]1COc2cc(Br)ccc2S(=O)(=O)N1Cc1cn(Cc2ccc(C(F)(F)F)cc2)nn1,.,.,.,.,2
O=C(NC1CCN(Cc2ccccc2)CC1)c1ccc(Cn2c(=S)[nH]c3ccc(N4CCOCC4)cc3c2=O)cc1,17,0,-4,+,-1
SMILES,FAS-TE inh,MPTP inh,GRIN3A LBD mod,Myeloid diff MLP,rCAG binder
O=C(NC(=S)NCCc1ccccn1)c1ccccc1,-1,-1,1,i,-2
N#CC(C(=O)Nc1cccc(Cl)c1)=C1Nc2ccccc2N1,3,2,10*,i,19
CCOc1ccc(/C=N/NC(=O)CSc2n[nH]c(=O)[nH]c2=O)cc1OC,-6,1,-1,i,0
COc1cccc(CNc2ccccc2O)c1OCc1ccccc1F,5,1,-5,+,10
CN(C)S(=O)(=O)c1ccc(-c2csc(N/N=C/c3ccco3)n2)cc1,24,14,-3,i,24
CC(C)CN(CC(C)C)C(=O)c1ccc2c(c1)NC(=O)C(C)(C)O2,.,.,.,.,-2
O=S(=O)(c1ccccc1)c1cnc(-c2cccnc2)nc1-c1ccccc1,6,1,0,i,-4
Cn1c(NCc2ccco2)nc2c1c(=O)n(Cc1ccc(Cl)cc1)c(=O)n2C,10,1,15*,i,1
C#CCSc1nnc(-c2c[nH]c3ccccc23)n1C,-9,3,-2,+,3
